These results are taken from ChEMBL document CHEMBL1961873, “Compounds: GSK PKIS; Assays: Nanosyn kinase panel” (2012).

The target of assay [1] is T1, Serine/threonine-protein kinase Nek9 (Homo sapiens) (UniProt Q8TD19).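 Further: each value is a mean percent inhibition of NEK9.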
T1 sequence (whole entry): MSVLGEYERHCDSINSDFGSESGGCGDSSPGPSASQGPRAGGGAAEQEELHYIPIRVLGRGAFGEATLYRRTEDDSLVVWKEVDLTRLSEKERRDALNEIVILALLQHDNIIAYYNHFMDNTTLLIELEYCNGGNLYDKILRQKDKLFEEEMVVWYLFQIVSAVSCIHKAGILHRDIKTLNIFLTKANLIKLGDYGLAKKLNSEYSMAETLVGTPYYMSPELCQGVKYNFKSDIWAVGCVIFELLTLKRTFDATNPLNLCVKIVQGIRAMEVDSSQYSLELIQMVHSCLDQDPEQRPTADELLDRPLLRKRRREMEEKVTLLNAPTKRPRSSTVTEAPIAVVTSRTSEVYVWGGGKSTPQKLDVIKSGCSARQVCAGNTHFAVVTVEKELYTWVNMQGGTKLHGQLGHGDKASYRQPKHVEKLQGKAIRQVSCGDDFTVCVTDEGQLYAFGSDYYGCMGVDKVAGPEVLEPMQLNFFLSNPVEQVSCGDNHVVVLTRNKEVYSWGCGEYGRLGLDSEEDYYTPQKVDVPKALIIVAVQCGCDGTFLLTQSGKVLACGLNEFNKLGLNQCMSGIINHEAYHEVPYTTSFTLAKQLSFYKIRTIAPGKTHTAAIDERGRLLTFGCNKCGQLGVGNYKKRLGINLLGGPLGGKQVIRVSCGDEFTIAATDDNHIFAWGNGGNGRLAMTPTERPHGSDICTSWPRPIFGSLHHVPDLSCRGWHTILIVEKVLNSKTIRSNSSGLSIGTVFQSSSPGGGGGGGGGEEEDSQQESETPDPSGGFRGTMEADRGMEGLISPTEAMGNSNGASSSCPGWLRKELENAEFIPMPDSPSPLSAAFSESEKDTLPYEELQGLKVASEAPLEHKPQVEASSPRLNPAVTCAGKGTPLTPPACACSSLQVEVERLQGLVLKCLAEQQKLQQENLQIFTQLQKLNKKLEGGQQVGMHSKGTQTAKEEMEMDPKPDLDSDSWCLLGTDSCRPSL
To be noted: at 1 µM.

The target in assay [2] is Serine/threonine-protein kinase PLK1 (Homo sapiens) (UniProt P53350). To be noted: at 0.1 µM.
For assay [3] the target is unchanged. To be noted: at 1 µM.
Assay [4] has as its target T2, Dual specificity protein kinase TTK (Homo sapiens) (UniProt P33981).
T2 sequence (whole entry): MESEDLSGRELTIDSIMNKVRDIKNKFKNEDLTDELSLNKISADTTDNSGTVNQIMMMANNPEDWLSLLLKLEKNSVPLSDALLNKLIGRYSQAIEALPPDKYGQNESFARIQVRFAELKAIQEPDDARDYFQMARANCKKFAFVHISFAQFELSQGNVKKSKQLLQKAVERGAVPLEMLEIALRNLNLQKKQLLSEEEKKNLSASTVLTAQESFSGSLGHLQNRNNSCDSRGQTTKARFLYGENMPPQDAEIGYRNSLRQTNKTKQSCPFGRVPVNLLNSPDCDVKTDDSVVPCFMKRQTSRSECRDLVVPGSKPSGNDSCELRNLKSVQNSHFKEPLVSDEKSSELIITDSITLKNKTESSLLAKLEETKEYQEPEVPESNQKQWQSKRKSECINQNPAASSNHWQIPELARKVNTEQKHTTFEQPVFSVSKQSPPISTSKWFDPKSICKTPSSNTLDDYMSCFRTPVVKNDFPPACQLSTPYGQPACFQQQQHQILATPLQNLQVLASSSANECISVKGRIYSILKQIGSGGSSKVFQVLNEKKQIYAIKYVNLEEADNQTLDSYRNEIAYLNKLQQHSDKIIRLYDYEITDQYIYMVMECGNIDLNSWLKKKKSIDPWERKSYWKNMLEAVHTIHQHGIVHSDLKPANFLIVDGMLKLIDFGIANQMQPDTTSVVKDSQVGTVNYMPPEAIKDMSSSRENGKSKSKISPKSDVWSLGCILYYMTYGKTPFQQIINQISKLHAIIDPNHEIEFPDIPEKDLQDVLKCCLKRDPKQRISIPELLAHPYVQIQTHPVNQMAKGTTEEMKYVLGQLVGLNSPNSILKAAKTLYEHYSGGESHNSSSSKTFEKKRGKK
Particulars: at 0.1 µM.

The subject of assay [5] is T3, Receptor-type tyrosine-protein kinase FLT3 (Homo sapiens), P36888 [D835Y].
T3 sequence (whole entry): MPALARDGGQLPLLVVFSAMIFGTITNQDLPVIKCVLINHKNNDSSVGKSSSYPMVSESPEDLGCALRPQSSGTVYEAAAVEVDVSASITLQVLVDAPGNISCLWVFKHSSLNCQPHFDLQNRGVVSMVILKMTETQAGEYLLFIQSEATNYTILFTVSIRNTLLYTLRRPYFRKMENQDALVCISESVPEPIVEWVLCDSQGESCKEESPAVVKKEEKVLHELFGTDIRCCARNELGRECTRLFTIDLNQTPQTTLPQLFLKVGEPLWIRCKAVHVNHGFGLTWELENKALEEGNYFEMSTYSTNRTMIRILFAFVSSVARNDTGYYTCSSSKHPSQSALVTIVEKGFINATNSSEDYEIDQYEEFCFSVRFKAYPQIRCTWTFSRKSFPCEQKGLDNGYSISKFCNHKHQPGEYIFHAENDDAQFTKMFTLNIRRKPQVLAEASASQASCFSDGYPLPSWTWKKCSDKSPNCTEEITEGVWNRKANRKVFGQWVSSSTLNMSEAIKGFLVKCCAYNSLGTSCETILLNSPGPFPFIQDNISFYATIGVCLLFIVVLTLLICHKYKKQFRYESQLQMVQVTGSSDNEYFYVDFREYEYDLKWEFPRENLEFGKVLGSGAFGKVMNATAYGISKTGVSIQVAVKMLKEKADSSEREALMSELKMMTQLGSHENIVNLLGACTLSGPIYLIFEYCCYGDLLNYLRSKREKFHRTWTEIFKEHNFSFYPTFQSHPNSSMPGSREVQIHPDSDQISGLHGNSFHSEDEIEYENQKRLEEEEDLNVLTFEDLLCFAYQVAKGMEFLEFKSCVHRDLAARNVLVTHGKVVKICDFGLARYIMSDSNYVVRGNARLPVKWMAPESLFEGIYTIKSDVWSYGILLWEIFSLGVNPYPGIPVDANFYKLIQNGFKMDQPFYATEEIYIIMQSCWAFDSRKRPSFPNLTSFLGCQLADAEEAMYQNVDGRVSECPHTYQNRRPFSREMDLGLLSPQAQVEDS
To be noted: at 1 µM.

Assay [6] addresses Vascular endothelial growth factor receptor 3 (Homo sapiens) (UniProt P35916). Particulars: at 0.1 µM.
Assay [7] shares this target. Particulars: at 1 µM.
Assay [8] has as its target Macrophage colony-stimulating factor 1 receptor (Homo sapiens) (UniProt P07333). To be noted: at 0.1 µM.
For assay [9] the target is unchanged. To be noted: at 1 µM.
The target in assay [10] is Tyrosine-protein kinase Fyn (Homo sapiens) (UniProt P06241). To be noted: at 0.1 µM.
Assay [11] has the same target. Particulars: at 1 µM.
Assay [12] has as its target Tyrosine-protein kinase HCK (Homo sapiens) (UniProt P08631). To be noted: at 0.1 µM.
The target is the same in assay [13]. To be noted: at 1 µM.
Assay [14] has as its target Insulin-like growth factor 1 receptor (Homo sapiens) (UniProt P08069). Particulars: at 0.1 µM.
The target is the same in assay [15]. Particulars: at 1 µM.
The target of assay [16] is Insulin receptor (Homo sapiens) (UniProt P06213). To be noted: at 0.1 µM.
For assay [17] the target is unchanged. To be noted: at 1 µM.
Assay [18] concerns the target Insulin receptor-related protein (Homo sapiens) (UniProt P14616). To be noted: at 0.1 µM.
The target is the same in assay [19]. To be noted: at 1 µM.
In assay [20] the target is T4, Tyrosine-protein kinase ITK/TSK (Homo sapiens) (UniProt Q08881).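 Further: mean percent inhibition of ITK from the GSK PKIS screen.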
T4 sequence (whole entry): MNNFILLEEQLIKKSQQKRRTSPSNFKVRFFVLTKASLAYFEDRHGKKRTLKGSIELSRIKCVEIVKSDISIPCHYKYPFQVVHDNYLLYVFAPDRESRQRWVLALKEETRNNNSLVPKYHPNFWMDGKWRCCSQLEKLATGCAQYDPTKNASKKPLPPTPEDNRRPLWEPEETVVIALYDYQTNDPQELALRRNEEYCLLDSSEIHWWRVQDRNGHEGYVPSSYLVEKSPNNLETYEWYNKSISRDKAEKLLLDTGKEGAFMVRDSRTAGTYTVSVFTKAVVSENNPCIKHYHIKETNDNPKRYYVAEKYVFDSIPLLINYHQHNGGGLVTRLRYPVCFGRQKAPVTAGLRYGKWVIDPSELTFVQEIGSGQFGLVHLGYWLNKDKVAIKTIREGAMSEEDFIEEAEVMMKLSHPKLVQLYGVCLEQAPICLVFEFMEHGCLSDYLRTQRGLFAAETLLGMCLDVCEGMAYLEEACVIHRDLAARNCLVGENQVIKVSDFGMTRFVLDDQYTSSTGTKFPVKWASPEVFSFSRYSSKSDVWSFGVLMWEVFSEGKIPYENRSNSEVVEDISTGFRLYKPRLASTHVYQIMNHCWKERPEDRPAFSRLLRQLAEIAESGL
To be noted: at 0.1 µM.

Chain of Tyrosine-protein kinase HCK (Homo sapiens) (P08631 2-526 limits assumed): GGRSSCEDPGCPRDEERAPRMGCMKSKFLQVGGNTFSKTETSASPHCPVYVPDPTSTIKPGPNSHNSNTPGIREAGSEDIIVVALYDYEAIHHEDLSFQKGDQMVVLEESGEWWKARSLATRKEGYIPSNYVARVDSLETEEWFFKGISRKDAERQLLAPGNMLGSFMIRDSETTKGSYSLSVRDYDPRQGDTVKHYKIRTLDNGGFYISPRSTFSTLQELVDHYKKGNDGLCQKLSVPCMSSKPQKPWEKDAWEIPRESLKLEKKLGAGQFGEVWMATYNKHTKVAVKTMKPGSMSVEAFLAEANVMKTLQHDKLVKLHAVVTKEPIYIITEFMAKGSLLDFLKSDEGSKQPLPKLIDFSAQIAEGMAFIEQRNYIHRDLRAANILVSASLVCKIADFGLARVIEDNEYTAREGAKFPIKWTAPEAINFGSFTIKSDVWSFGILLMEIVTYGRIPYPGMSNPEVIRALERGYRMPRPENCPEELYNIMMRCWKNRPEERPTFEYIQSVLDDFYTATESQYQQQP
Chain of Tyrosine-protein kinase Fyn (Homo sapiens) (P06241 2-537 limits assumed): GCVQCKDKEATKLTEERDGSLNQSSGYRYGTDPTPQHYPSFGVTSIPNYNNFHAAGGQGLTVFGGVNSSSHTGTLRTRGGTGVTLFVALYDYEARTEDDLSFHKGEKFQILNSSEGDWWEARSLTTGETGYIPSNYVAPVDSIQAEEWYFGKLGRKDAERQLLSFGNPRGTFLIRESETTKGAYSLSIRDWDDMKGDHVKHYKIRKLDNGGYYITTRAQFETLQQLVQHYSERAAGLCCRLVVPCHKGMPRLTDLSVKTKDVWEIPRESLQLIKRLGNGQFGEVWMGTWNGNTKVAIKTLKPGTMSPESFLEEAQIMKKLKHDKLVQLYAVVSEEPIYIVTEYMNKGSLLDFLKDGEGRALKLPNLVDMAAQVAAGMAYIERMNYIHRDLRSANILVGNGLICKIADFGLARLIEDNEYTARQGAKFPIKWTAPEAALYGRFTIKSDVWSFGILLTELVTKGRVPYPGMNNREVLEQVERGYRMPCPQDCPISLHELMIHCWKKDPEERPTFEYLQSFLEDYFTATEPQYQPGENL
Chain of Serine/threonine-protein kinase PLK1 (Homo sapiens) (P53350 whole entry): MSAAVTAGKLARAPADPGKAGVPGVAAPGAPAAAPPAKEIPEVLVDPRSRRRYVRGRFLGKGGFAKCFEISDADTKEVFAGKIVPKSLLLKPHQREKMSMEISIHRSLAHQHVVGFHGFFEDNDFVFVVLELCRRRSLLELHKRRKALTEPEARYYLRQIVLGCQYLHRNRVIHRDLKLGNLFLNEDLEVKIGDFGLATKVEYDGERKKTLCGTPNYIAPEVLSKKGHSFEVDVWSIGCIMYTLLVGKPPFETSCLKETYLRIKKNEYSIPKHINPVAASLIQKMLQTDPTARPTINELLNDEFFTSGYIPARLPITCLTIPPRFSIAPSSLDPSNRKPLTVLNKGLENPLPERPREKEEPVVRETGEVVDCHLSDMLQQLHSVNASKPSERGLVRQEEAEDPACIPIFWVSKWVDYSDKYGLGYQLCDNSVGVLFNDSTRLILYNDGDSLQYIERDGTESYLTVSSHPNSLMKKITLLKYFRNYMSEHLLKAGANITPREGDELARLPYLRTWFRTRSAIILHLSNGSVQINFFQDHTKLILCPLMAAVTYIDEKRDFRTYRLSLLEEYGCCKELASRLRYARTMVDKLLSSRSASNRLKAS
Chain of Insulin receptor (Homo sapiens) (P06213 28-758 limits assumed): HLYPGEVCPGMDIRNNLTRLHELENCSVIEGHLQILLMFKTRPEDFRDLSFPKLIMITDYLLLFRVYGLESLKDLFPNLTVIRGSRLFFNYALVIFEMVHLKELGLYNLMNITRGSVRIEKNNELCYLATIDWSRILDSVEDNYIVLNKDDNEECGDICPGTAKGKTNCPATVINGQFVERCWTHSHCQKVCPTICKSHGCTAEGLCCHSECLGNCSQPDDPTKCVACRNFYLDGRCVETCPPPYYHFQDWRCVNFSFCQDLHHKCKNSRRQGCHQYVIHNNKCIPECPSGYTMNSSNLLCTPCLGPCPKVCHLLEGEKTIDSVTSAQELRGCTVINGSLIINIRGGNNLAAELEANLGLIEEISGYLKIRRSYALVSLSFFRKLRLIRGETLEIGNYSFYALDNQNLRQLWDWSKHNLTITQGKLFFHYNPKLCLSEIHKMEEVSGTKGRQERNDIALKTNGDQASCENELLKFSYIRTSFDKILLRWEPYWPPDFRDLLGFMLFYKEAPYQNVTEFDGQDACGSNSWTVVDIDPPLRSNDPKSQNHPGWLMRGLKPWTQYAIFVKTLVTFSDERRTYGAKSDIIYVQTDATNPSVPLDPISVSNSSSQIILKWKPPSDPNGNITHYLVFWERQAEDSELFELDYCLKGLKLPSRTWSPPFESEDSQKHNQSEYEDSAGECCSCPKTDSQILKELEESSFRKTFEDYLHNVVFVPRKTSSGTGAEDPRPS
Chain of Insulin receptor (Homo sapiens) (P06213 763-1382 limits assumed): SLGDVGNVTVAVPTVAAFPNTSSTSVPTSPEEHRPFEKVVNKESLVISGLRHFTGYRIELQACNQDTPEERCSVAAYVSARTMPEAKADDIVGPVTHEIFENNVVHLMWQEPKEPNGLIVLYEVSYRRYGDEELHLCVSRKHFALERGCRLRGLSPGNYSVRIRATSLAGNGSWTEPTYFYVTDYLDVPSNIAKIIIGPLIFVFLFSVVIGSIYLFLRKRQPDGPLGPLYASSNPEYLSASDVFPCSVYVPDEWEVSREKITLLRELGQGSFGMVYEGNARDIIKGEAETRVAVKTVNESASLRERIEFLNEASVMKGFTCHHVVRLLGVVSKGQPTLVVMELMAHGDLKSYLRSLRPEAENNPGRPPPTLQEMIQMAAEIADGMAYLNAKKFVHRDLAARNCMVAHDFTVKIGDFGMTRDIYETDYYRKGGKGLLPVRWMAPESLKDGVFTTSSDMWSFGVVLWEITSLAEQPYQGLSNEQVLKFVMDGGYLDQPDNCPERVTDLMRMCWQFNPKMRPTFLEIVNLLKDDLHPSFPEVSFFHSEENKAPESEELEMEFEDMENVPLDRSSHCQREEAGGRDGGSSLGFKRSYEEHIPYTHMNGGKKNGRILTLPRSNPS
Chain of Insulin-like growth factor 1 receptor (Homo sapiens) (P08069 31-736 limits assumed): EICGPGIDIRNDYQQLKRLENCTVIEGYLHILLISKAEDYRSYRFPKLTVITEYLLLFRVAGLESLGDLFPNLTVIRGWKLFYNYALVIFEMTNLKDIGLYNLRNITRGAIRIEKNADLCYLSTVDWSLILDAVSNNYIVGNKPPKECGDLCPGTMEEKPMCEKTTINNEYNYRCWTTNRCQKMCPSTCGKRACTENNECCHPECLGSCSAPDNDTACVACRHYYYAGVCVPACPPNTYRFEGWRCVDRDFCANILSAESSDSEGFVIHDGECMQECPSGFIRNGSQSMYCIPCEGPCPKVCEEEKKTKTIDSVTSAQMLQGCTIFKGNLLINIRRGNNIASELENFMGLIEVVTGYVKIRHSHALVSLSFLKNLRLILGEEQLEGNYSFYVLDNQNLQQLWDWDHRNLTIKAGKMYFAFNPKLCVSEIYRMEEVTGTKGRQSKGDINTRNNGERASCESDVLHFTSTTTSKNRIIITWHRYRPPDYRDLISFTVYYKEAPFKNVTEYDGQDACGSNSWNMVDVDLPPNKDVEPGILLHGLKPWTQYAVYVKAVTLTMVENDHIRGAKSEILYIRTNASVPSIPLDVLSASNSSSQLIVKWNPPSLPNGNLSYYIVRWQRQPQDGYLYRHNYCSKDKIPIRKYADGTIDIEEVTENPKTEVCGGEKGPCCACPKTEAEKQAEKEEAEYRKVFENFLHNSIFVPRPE
Chain of Insulin-like growth factor 1 receptor (Homo sapiens) (P08069 741-1367 limits assumed): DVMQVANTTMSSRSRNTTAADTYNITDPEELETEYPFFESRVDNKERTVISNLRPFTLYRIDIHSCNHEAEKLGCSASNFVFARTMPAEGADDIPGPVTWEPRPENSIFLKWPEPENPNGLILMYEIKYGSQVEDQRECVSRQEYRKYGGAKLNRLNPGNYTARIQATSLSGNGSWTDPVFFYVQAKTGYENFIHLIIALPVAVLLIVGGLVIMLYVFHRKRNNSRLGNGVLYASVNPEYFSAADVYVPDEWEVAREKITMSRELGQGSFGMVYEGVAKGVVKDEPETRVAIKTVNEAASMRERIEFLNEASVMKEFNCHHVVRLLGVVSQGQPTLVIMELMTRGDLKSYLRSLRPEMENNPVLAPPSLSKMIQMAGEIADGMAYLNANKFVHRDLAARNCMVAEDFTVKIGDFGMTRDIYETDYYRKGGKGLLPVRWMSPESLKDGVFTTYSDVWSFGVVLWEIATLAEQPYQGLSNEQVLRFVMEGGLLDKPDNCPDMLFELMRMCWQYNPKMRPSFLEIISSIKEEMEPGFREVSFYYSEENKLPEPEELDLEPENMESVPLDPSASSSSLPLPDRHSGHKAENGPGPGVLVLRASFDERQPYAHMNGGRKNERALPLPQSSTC

The term inhibition denotes the change of the read-out against control, counted positive when it falls. For `CCn1c(-c2nonc2N)nc2c(N3CCCC3)nccc21`, the inhibition was 1.67% in assay [1]; 1.87% in assay [2]; -0.08% in assay [3]; 9.05% in assay [4]; -4.08% in assay [5]; 2.79% in assay [6]. Further, the inhibition in assay [7] was 3.38%; in assay [8], -0.51%; in [9], 0.02%; in assay [10], -0.01%; in [11] it was 0.7%; in [12], -0.01%. For the same molecule, the inhibition is 2.43% in assay [13]; 0.23% in assay [14]; 2.72% in assay [15]; 1.98% in assay [16]; -1.23% in [17]; -2.24% in assay [18]. Also, the figures for the inhibition in assay [19] and in assay [20] were -0.91% and 0.23%, respectively.

Regarding `O=C1NC(=O)C(c2cccc(Cl)c2)=C1Nc1ccc(O)c(Cl)c1`, the inhibition in [1] is 8.97%; in [2] it was 2.84%; in assay [3] it was 3.21%; in [4], 2.22%; in [5] it was 3.58%; in [6] it was 1.15%. Also, the inhibition came to 13.3% in [7]; 5.89% in [8]; 46.8% in assay [9]; 2.3% in assay [10]; 2.24% in assay [11]; 1.14% in [12]. Further, the inhibition in [13] is 3.34%; in assay [14], -1.68%; in assay [15], 2.43%; in [16] it was 4.11%; in assay [17], 6.7%; in assay [18], 1.1%. The inhibition is 0.03% in [19] and 0.25% in assay [20].

As to `CCn1c(-c2nonc2N)nc2cnc(Oc3cccc(NC(=O)c4ccc(OCCN5CCOCC5)cc4)c3)cc21`, the inhibition in [1] was 17%; in assay [2], 4.54%; in assay [3], 2.83%; in [4], 10.3%; in assay [5], -0.53%; in [6], -0.39%. Besides, the inhibition in assay [7] came to 0.92%; in [8] it was 1.4%; in assay [9], 2.86%; in assay [10] it was 1.07%; in [11], 5.35%; in assay [12], 6.47%. In addition, the inhibition in [13] is 4.67%; in assay [14], -0.59%; in [15], 1.49%; in assay [16] it was 5.62%; in [17] it was 7.3%; in [18] it was 1.29%. In addition, the inhibition in assay [19] was 0.16%; in assay [20], 0.81%.

For `CCn1c(-c2nonc2N)nc2c(C#CC(C)(C)O)nc(CN3CCCC3)cc21`, the inhibition is 3.04% in assay [1]; -0.39% in [2]; -1.2% in assay [3]; 1.71% in assay [4]; 0.63% in assay [5]; 0.61% in assay [6]. The inhibition in assay [7] was 5.17%; in assay [8] it was -0.03%; in [9], 2.57%; in assay [10] it was 2.94%; in [11] it was 3.44%; in assay [12], -1.79%. Moreover, the inhibition in [13] is 2.1%; in assay [14], -0.3%; in assay [15], -1.42%; in assay [16], 0.13%; in [17], -0.45%; in assay [18], -1.19%. The inhibition was -0.92% in assay [19] and 0.22% in [20].
